Measured values reported in PubChem BioAssay (Tox21).
Records with an inconclusive call do not appear. Activity calls are given as the source filed them. Calls follow the shape of the dose curve; as a rule, active = well fitted cell-killing curve with a large enough effect in the repeat runs; inconclusive = weak or mixed curves, or effect the other way; inactive = flat fitted curve, though single readings scatter.

Assay: qHTS RealTime-Glo MT Cell Viability Assay in HEK293 cells - 40 hour (AID 1224874); also: nearly all actives have a fitted effect of over 50% in size
Conditions: RealTime-Glo luminescence, stronger effect = lower value
Excerpt: U.S. Tox21 Program National Center for Advancing Translational Sciences [NCATS] NIH Chemical Genomics Center [NCGC] U.S. Environmental Protection Agency [EPA] National Institutes of Environmental Health Sciences [NIEHS] National Toxicology Program [NTP] U.S. Food and Drug Administration [FDA] Tox21 Assay Overview: Measure of cell viability is critical in the cell-base assay. Analysis of cell viability is necessary for the characterization of cell responses to cytotoxic drugs and environmental stress. A RealTime-Glo MT Cell Viability Assay to monitor cell viability in real time of continues cell culture during 40 hours of compound treatment was used to screen Tox21 10K library compounds in Hek293 cells. The RealTime-Glo MT Cell Viability Assay is a nonlytic, homogeneous, bioluminescent method to measure cell viability in real time using a simple, plate-based method. The assay involves adding NanoLuc luciferase and a cell-permeant prosubstrate to cells in culture. Viable cells reduce the proprietary prosubstrate to generate a substrate for NanoLuc luciferase. This substrate diffuses from cells into the surrounding culture medium, where it is rapidly used by the NanoLuc Enzyme to produce a luminescent signal. The signal correlates with the number of viable cells, making the assay well suited for cytotoxicity studies.
Tox21 Assay Protocol Summary: The mixture of Hek293 cell suspension and reagents were dispensed at 600cells/6 ul/well in 1536-well tissue culture treated black solid bottom plates using a Multidrop dispenser. After the assay plates were incubated at a 37 C/5% CO2 incubator for 5 hours, 23 nL of compounds dissolved in DMSO, positive and negative controls was transferred to the assay plate by a pintool work station. The plates were incubated at 37 C for 40 hours. The luminescence intensity were measured at 0h, 8h, 16h, 24h, 32h and 40h time points using ViewLux plate reader during compound treatment.
% is scaled to controls: 0 for no effect and ±100 for the full control effect.

| Compound | max response |
| --- | --- |
| Cc1ccc(NC(N)=O)cc1 | 11.1% (inactive) |
| CC/C=C\CCCCCCCCCCOC(C)=O | -0.318% (inactive) |
| O=C(O)CCC(=O)Nc1ccc(S(=O)(=O)Nc2nccs2)cc1 | 2.99% (inactive) |
| CCc1ncc(C)[nH]1 | 1.1% (inactive) |
| O=S(=O)(O)c1ccc(Cl)cc1 | 0.949% (inactive) |
| O=P(O)(O)C(O)(Cc1cccnc1)P(=O)(O)O | -1.75% (inactive) |
| CC(C)(C)c1ccc(N)cc1 | -2.84% (inactive) |
| NNC(=O)OCc1ccccc1 | -4.79% (inactive) |
| CCCCN=C(N)N=C(N)N | -14.6% (inactive) |
| N#Cc1cc(NC(=O)C(=O)O)c(Cl)c(NC(=O)C(=O)O)c1 | -0.333% (inactive) |
| C[C@@H]1CCC[C@H](C)N1CCCC(O)(c1ccccc1)c1ccccn1 (stereo not given in full) | 4.53% (inactive) |
| O=S(=O)(O)CC(O)CCl (stereo not given) | 5.44% (inactive) |
| CNCCc1ccccn1 | -0.337% (inactive) |
| CC(=O)Oc1ccc(C(C)=O)cc1 | -8% (inactive) |
| Cc1cc(O)c(Cl)cc1C | -1.07% (inactive) |
| NS(=O)(=O)c1cc2c(cc1C(F)(F)F)NCNS2(=O)=O | 14.4% (inactive) |
| CC(C)C(C)C | 5.69% (inactive) |
| CC(=O)c1ccc(O)c(C(N)=O)c1 | 2.03% (inactive) |
| CCCC(=O)C(CC)Sc1ccoc1C (stereo not given) | -5.27% (inactive) |
| CCCCCCC(O)CO (stereo not given) | 1.68% (inactive) |

| Compound | max response |
| --- | --- |
| Cc1ccc(N)nc1 | 0.353% (inactive) |
| c1coc(Cn2cccc2)c1 | 2.22% (inactive) |
| COc1cc2nc(N3CCN(C(=O)C4CCCO4)CC3)nc(N)c2cc1OC (stereo not given) | -19.2% (inactive) |
| CC(=O)SCC(CC(=O)c1ccc(C)cc1)C(=O)O (stereo not given) | -0.0795% (inactive) |
| c1cc2ccc3ccc4ccc5cccc6c(c1)c2c3c4c56 | 1.82% (inactive) |
| CCOc1ccccc1OCCN[C@H](C)Cc1ccc(OC)c(S(N)(=O)=O)c1 | -2.4% (inactive) |
| COC(=O)c1cc(Cl)c(NC(C)=O)cc1OC | 0.647% (inactive) |
| CC(CN1CC(=O)NC(=O)C1)N1CC(=O)NC(=O)C1 (stereo not given) | -4.03% (inactive) |
| Cc1cccc(N)n1 | -4.06% (inactive) |
| CCN1CCN(C(=O)N[C@@H](C(=O)N[C@@H]2C(=O)N3C(C(=O)O)=C(CSc4nnnn4C)CS[C@H]23)c2ccc(O)cc2)C(=O)C1=O | 15.1% (inactive) |
| CCC(C)SSC(C)CC (stereo not given) | 3.14% (inactive) |
| COc1ccc2cc(CCC(C)=O)ccc2c1 | -11.3% (inactive) |
| N#Cc1ccccc1C#N | 4.47% (inactive) |
| N[C@H]1C(O)O[C@H](CO)[C@@H](O)[C@@H]1O (stereo not given in full) | -1.72% (inactive) |
| CCCCCCCCCCCCCCCCN(C)C | 4.91% (inactive) |
| COc1cc(OC)cc(OC)c1 | 6.85% (inactive) |
| O=C(O)COc1ccc2ccccc2c1 | 1.62% (inactive) |
| N=C(N)N1CCc2ccccc2C1 | 0.0826% (inactive) |
| CN1C(CCl)Nc2cc(Cl)c(S(N)(=O)=O)cc2S1(=O)=O (stereo not given) | -6.26% (inactive) |
| C[C@@H]1CC[C@@]2(OC1)O[C@H]1C[C@H]3[C@@H]4CC[C@H]5C[C@@H](O)CC[C@]5(C)[C@H]4CC(=O)[C@]3(C)[C@H]1[C@@H]2C | -0.328% (inactive) |
